From PubChem BioAssay
Cycloheximide cs – affects cycloheximide protein synthesis inhibition readout, counter-screen. cell reporter, cycloheximide protein synthesis inhibition counterscreen. actives 12% (n = 300,000). max response, %; in the data active = max response mostly above about 13%, no sharp cut-off; inactive = mostly below about 14%; also: read at 38.3 µM for the half of the compounds with a filed dose
Pf growth 48h – inhibits P. falciparum growth in the first generation, 48 h; AID 504832; Potency, µM (doses to about 28.7 µM), actives largely listed as inhibitors; P. falciparum luciferase growth in erythrocytes, 48 h; actives 5.9% (n = 310,000)
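Luciferase-expressing parasites in RBCs, 2% Hct / 0.1% parasitemia final; RPMI 1640 + 0.5% Albumax; 37 C, 5% CO2, one generation; luminescence read-out, lower signal = inhibition.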
Shiga inhibitor – inhibitors of Shiga toxin in Vero cells; Vero cells, Shiga toxin protein synthesis inhibition reporter; inhibition, % at 38.7 µM; actives 9.2% (n = 290,000); AID 2315; in the data active = inhibition mostly above about 28%, no sharp cut-off; inactive = mostly below about 43%
Pf growth 96h – inhibits malaria parasite growth, 96 h. P. falciparum luciferase reporter growth, 96 h. Potency, µM (top dose mostly 28.7 µM), hits mostly inhibitors. actives 6.9% (n = 320,000). AID 504834
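Plates of compound plus infected erythrocytes (2% hematocrit, 0.05% parasitemia final) incubate 96 hours, 37 C, 5% CO2. Detection reagent added; reduced luminescence from the parasites' luciferase reporter flags inhibition.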
HCMV inh – inhibitors of human cytomegalovirus. HFF cells, HCMV-luciferase reporter, 72 h; hits give low values. activity change, negative = inhibition, % at 57.5 µM. actives 4.5% (n = 410,000). AID 1259415; in the data active = activity change below about -60%; inconclusive = no clear call, values can overlap the other calls; inactive = above about -39%
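Steps: HFFs plated, 16 h 37C; compounds added; HCMV-luciferase added to MOI 1 PFU/cell; 72 h 37C; OneGlo reagent, 5 min room temperature; luminescence read, normalized to controls.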
Numbers stand for hits. Hits are enriched below; roughly 20% of the tested compounds scored in any of these assays. Unless noted, calls follow the shape of the dose curve; as a rule, active = well fitted inhibition curve with a large enough effect; inconclusive = small, poorly fitted or top-dose-only effect, or another doubt; inactive = no such curve, though single readings can be large or run the other way.

Cc1cc(C(=O)OCC(=O)N(C)c2ccccc2)ccc1[N+](=O)[O-] was read as Cycloheximide cs inactive, Pf growth 48h inactive, Shiga inhibitor inactive, Pf growth 96h inactive and HCMV inh -62.9.
Screening CN(CC(=O)O/N=C(\N)c1ccccn1)S(=O)(=O)c1ccc(Br)cc1 returned Cycloheximide cs inactive, Pf growth 48h inactive, Shiga inhibitor inactive, Pf growth 96h inactive and HCMV inh inactive.
`c1ccc2c(c1)OCC(c1nnc3sc(-c4cnccn4)nn13)O2` (centres undefined) gave Cycloheximide cs inactive, Pf growth 48h inactive, Shiga inhibitor inactive, Pf growth 96h inactive and HCMV inh inactive.
CCOc1ccc(-n2c(Cc3ccccc3)nnc2SCc2nc(-c3ccccc3C)no2)cc1 was read as HCMV inh inactive.
For COc1ccccc1/C=N\N=C(\N)c1ccccn1 the results were Cycloheximide cs 55.3, Pf growth 48h inactive, Shiga inhibitor 88.9, Pf growth 96h inactive and HCMV inh inactive.
For COc1cccc(OCc2cc(=O)n3c(-c4ccccc4)csc3n2)c1 the results were HCMV inh inactive.
CCCNS(=O)(=O)c1ccc(NC(=O)c2ccccn2)cc1 was read as Cycloheximide cs inactive, Pf growth 48h inactive, Shiga inhibitor 92, Pf growth 96h 10µM and HCMV inh inactive.
CC(C)Oc1cccc(C2CC(=O)Nc3cc4c(cc32)OCO4)c1 (centres undefined) was read as HCMV inh inactive.
Screening CNC1=CN(O)C(c2ccccc2)=c2cc(Cl)ccc2=N1 returned Cycloheximide cs inactive, Pf growth 48h 19µM, Shiga inhibitor inactive and Pf growth 96h 13µM.
O=C(Nc1cccc(C(F)(F)F)c1)Nc1cc(Cl)ccc1C(=O)O was read as Cycloheximide cs inactive and Shiga inhibitor inactive.
For COc1ccc(-c2ccc(SCC(=O)NC3CCCCC3)nn2)cc1 the results were Cycloheximide cs inactive, Pf growth 48h inactive, Shiga inhibitor inactive, Pf growth 96h inactive and HCMV inh inactive.
`O=C(CC(c1ccccc1)c1ccco1)Nc1nccs1` (centres undefined) gave Cycloheximide cs inactive, Pf growth 48h 10.4µM, Shiga inhibitor inactive, Pf growth 96h 9.28µM and HCMV inh inactive.
Screening CCOC(=O)CC(=O)CSc1nc2ccccc2c(=O)n1CCc1ccccc1 returned HCMV inh inactive.
Cc1ccc(C)c(NC(=O)c2ccc(S(=O)(=O)N(C)CC3CCCO3)cc2)c1 (centres undefined) was read as HCMV inh inactive.
For Cc1ccc(SCC(=O)Nc2nccs2)cc1 the results were Cycloheximide cs 42.5, Pf growth 48h inactive, Shiga inhibitor 70.9, Pf growth 96h inactive and HCMV inh inactive.
`CCCN1CCN(c2ncnc3scc(C4COc5ccccc5O4)c23)CC1` (centres undefined) gave Cycloheximide cs inactive, Pf growth 48h inconclusive, Shiga inhibitor inactive, Pf growth 96h inactive and HCMV inh inactive.
For NS(=O)(=O)c1ccc(CCNc2nn3c(-c4ccc(F)c(Cl)c4)cnc3s2)cc1 the results were HCMV inh -75.2.
`NNc1nc2sc3c(c2c(=O)n1Cc1ccccc1)CCC3` gave Cycloheximide cs inactive, Pf growth 48h inactive, Shiga inhibitor inactive, Pf growth 96h inactive and HCMV inh inactive.
For COCCN1C(=O)c2[nH]nc(-c3ccccc3O)c2C1c1ccc(OC)cc1 (centres undefined) the results were Cycloheximide cs inactive, Pf growth 48h inactive, Shiga inhibitor inactive, Pf growth 96h inactive and HCMV inh inactive.
`O=c1c2ccccc2nc(/C=C/c2cccnc2)n1CCc1ccccc1` gave Cycloheximide cs inactive, Pf growth 48h inconclusive, Shiga inhibitor inactive, Pf growth 96h inconclusive and HCMV inh -74.8.
For O=C(N/N=C/c1ccsc1)c1ccc2ccccc2n1 the results were Cycloheximide cs 41, Pf growth 48h inactive, Shiga inhibitor 74, Pf growth 96h inactive and HCMV inh -67.
For COC(=O)c1cc(Cl)cc(Cl)c1OS(=O)(=O)N(C)C the results were Cycloheximide cs inactive, Pf growth 48h inactive, Shiga inhibitor inactive, Pf growth 96h inactive and HCMV inh inactive.
`C=CCn1c(SCc2nc3ccccc3[nH]2)nnc1-c1ccccn1` gave Cycloheximide cs 27, Pf growth 48h inactive, Shiga inhibitor inactive, Pf growth 96h 10µM and HCMV inh inactive.
`CCN1C(=O)[C@H]2[C@@H](c3ccc(C)cc3)N3C(=O)N(c4cccc(F)c4)C(=O)[C@@]3(C)[C@H]2C1=O` gave Cycloheximide cs inactive, Pf growth 48h inactive, Shiga inhibitor inactive, Pf growth 96h inactive and HCMV inh inactive.
Cc1c(O)ccc2c(-c3ccccc3)cc(=O)oc12 was read as Cycloheximide cs inactive, Pf growth 48h inconclusive, Shiga inhibitor inactive, Pf growth 96h inactive and HCMV inh -70.8.
`Cc1sc(NC(=O)Cn2c(=O)oc3ccccc32)nc1-c1ccc(Cl)cc1` gave Cycloheximide cs inactive, Pf growth 48h inactive, Shiga inhibitor inactive, Pf growth 96h inconclusive and HCMV inh -60.5.
Cc1ccc(NC(=O)c2ccc(Cl)c(NC(=O)c3cccs3)c2)cc1 was read as Cycloheximide cs 53, Pf growth 48h inactive, Shiga inhibitor inactive, Pf growth 96h inconclusive and HCMV inh inactive.
Screening Cc1cccc(/C=C/c2nc3ccccc3c(=O)n2Cc2ccccc2)c1 returned Cycloheximide cs inactive, Pf growth 48h inactive, Shiga inhibitor inactive, Pf growth 96h inactive and HCMV inh -83.1.
For CC(C)CCNC(=O)C12CN(Cc3ccccc3)CC1C(c1cccc([N+](=O)[O-])c1)=NO2 (centres undefined) the results were Cycloheximide cs inactive, Pf growth 48h inconclusive, Shiga inhibitor inactive, Pf growth 96h inconclusive and HCMV inh inactive.
Screening COc1ccc(-c2cn3nc(SCC(=O)NC4CCCCC4)ccc3n2)cc1 returned Cycloheximide cs 49.9, Pf growth 48h inactive, Shiga inhibitor 94.6, Pf growth 96h inconclusive and HCMV inh inactive.
`Cn1c(Cc2nc3ccccc3n2C)nc2ccccc21` gave Pf growth 48h inconclusive, Pf growth 96h inactive and HCMV inh inactive.
For CC(=O)Nc1ccc(S(=O)(=O)N2CCC(C(=O)NCc3cccnc3)CC2)cc1 the results were Cycloheximide cs inactive, Pf growth 48h inactive, Shiga inhibitor inactive, Pf growth 96h inconclusive and HCMV inh inactive.
Cc1ccc(C)c(OCc2nc(-c3cccnc3)no2)c1 was read as Cycloheximide cs inactive, Pf growth 48h inactive, Shiga inhibitor inactive, Pf growth 96h inactive and HCMV inh inactive.
For [O-]/C(=C(\C(=S)Nc1cccc2ccccc12)[n+]1ccccc1)c1ccc2c(c1)OCCO2 the results were Cycloheximide cs 22, Shiga inhibitor inactive, Pf growth 96h 5.9µM and HCMV inh inactive.
COc1ccc(NC(=O)CSc2nnc(Cn3cnc4ccccc43)n2C)cc1 was read as Cycloheximide cs inactive, Pf growth 48h inactive, Shiga inhibitor inactive, Pf growth 96h 2.33µM and HCMV inh inactive.
Screening CCOC(=O)Cc1cnc(NC(=O)Cn2nnc(-c3ccc(OCC)cc3)n2)s1 returned Cycloheximide cs inactive, Pf growth 48h inactive, Shiga inhibitor inactive, Pf growth 96h 6.6µM and HCMV inh inactive.
